Source: PubChem BioAssay
Cy5 interf NS3h: enhances or quenches Cy5 fluorescence in NS3h assay; actives 6% (n = 16,000); fluorescence interference ratio at 100 µM; Cy5-dT15 DNA with NS3h, fluorescence interference; actives lie on both sides; signal over control mean, under 1 quenches;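 active means compound fluorescence over control fluorescence at most 0.8, a quencher, or at least a set upper limit, an enhancer; inactive means ratio between 0.8 and the set upper limit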
HCV NS3h FP: hepatitis C NS3 helicase inhibition, primary screen; NS3h Cy5-dT15 DNA binding, fluorescence polarization; inhibition, % at 100 µM; actives 1.6% (n = 16,000);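 active means inhibition above the average over every tested compound plus 3 SD, cut at about 40% in these data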
HCV NS3h conf: hepatitis C NS3 helicase inhibition, confirmation | shares compounds with HCV NS3h FP | NS3h binding to Cy5-dT15 DNA, fluorescence polarization | inhibition, % at 100 µM | actives 20% (n = 240);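 active means percent inhibition of 50% or more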
SSB-DNA FP CB: E. coli SSB-DNA binding inhibition, NS3h counter-screen; shares compounds with HCV NS3h FP; E. coli SSB binding Cy5-dT15, fluorescence polarization; inhibition, % at 100 µM; actives 40% (n = 240); AID 720486;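 active means inhibition of at least 50%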;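 further: displacers lower Cy5 polarization so higher inhibition means more SSB displaced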
Target sequence (P0AGE0 whole entry, looked up): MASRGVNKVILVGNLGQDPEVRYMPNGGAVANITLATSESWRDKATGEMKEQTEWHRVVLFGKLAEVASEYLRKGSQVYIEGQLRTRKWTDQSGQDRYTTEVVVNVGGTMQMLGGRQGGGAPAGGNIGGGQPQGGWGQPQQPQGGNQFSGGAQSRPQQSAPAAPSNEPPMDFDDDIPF
Cy5 SSB interf: Cy5 fluorescence interference in NS3h counter-screen; shares compounds with HCV NS3h FP; actives 8% (n = 240); Cy5-dT15/E. coli SSB fluorescence interference; actives lie on both sides; fluorescence interference ratio at 100 µM;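 active means fluorescence interference ratio at or above 1.2, signal boosting, or at or below 0.8, signal quenching; inactive means ratio between 0.8 and 1.2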
Cy5 fluor confirm: Cy5 fluorescence interference, confirmation counter-screen; shares compounds with HCV NS3h FP; Cy5-dT15 DNA/NS3h fluorescence interference counterscreen; fluorescence interference ratio at 100 µM, hits read low; actives 44% (n = 240); AID 720489;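 active means fluorescence interference ratio at or below 0.8 quencher or at or above a set limitenhancer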
A number is an active result. Rows were chosen to be rich in hits. Some 7.6% of all compounds tested hit in one or more screens of this group.

`CCOc1ccc(C=C2C(=O)NC(=O)NC2=O)cc1OCC` gave Cy5 interf NS3h inactive and HCV NS3h FP inactive.
For C=CCOc1ccccc1/C=C1/C(=O)ON=C1c1ccc(Cl)cc1 the results were Cy5 interf NS3h inactive, HCV NS3h FP 53, HCV NS3h conf inactive, SSB-DNA FP CB inactive, Cy5 SSB interf inactive and Cy5 fluor confirm inactive.
For O=C1NC(=O)N(c2ccccc2)C(=O)/C1=C\c1ccc(-c2ccc([N+](=O)[O-])cc2Cl)o1 the results were Cy5 interf NS3h inactive and HCV NS3h FP inactive.
For CCOc1ccc(C2=Cc3cc(OC)c(OC)cc3S(=O)(=O)O2)cc1 the results were Cy5 interf NS3h inactive and HCV NS3h FP inactive.
Screening COc1cc(OC)c(OC)cc1CN1CCN(S(C)(=O)=O)CC1 returned Cy5 interf NS3h inactive and HCV NS3h FP inactive.
CN(C)c1ccc(N2C(=O)C=CC2=O)cc1 was read as Cy5 interf NS3h inactive, HCV NS3h FP 65, HCV NS3h conf inactive, SSB-DNA FP CB inactive, Cy5 SSB interf inactive and Cy5 fluor confirm 0.76.
`Cc1cc(Br)ccc1OCC(=O)N1CCCCC1` gave Cy5 interf NS3h inactive and HCV NS3h FP inactive.
For O=C1NC(=O)N(c2cccc(Cl)c2)C(=O)/C1=C/c1ccc(O)c(Cl)c1 the results were Cy5 interf NS3h inactive and HCV NS3h FP inactive.
`COc1ccc2c(C)c(C(=O)O)oc2c1OC` gave Cy5 interf NS3h inactive and HCV NS3h FP inactive.
For O=C1NN(c2ccccc2)C(=O)/C1=C/c1ccc([N+](=O)[O-])o1 the results were Cy5 interf NS3h 0.77, HCV NS3h FP 82, HCV NS3h conf 52, SSB-DNA FP CB 117, Cy5 SSB interf inactive and Cy5 fluor confirm inactive.
Screening CCC1=NN2C(=N)/C(=C/c3ccc(OCc4ccc(F)cc4)cc3)C(=O)N=C2S1 returned Cy5 interf NS3h inactive and HCV NS3h FP inactive.
CN(C)c1ccc(/C=C2\C(=O)NC(=S)N(c3ccc(Br)cc3)C2=O)cc1 was read as Cy5 interf NS3h 1.3, HCV NS3h FP 64, HCV NS3h conf inactive, SSB-DNA FP CB 96, Cy5 SSB interf 1.2 and Cy5 fluor confirm inactive.
`Cc1ccc(C)n1/N=C1/NC(=O)CS1` gave Cy5 interf NS3h inactive, HCV NS3h FP 90, HCV NS3h conf 77, SSB-DNA FP CB 107, Cy5 SSB interf inactive and Cy5 fluor confirm inactive.
`CCC(C(C)=O)C(=O)Nc1ccccc1` (configuration not stated) gave Cy5 interf NS3h inactive and HCV NS3h FP inactive.
For N/C(=N/OC(=O)c1ccc(I)cc1)c1ccc([N+](=O)[O-])cc1 the results were Cy5 interf NS3h inactive and HCV NS3h FP inactive.
For COc1cc2c(cc1NC(=O)c1cccc(Br)c1)oc1ccccc12 the results were Cy5 interf NS3h inactive and HCV NS3h FP inactive.
Screening O=C(O)CN(c1ccccc1)S(=O)(=O)c1ccccc1[N+](=O)[O-] returned Cy5 interf NS3h inactive and HCV NS3h FP inactive.
For COc1cc(C(=O)N2CCN(Cc3ccccc3)CC2)c([N+](=O)[O-])cc1OC the results were Cy5 interf NS3h inactive and HCV NS3h FP inactive.
O=C1NN(c2ccccc2)C(=O)/C1=C/c1ccc(Br)o1 was read as Cy5 interf NS3h inactive, HCV NS3h FP 94, HCV NS3h conf 52, SSB-DNA FP CB 107, Cy5 SSB interf inactive and Cy5 fluor confirm 0.79.
Screening Cn1c(CC(O)(c2ccccc2)c2ccccc2)nc2ccccc21 returned Cy5 interf NS3h inactive and HCV NS3h FP inactive.
For CCOc1cc(/C=C2/SC(=S)N(C)C2=O)ccc1OCCOc1ccc(C)c(C)c1 the results were Cy5 interf NS3h inactive and HCV NS3h FP inactive.
Screening c1cnc2cc3c(cc2n1)Nc1nonc1N3 returned Cy5 interf NS3h inactive and HCV NS3h FP inactive.
Screening COc1ccc(-c2cc(=O)n3[nH]c(-c4ccc(C)cc4)c(C)c3n2)cc1 returned Cy5 interf NS3h inactive and HCV NS3h FP inactive.
COc1ccc(C2CC(C(F)(F)F)n3ncc(C(=O)Nc4ccccc4SC)c3N2)cc1 (configuration not stated) was read as Cy5 interf NS3h inactive and HCV NS3h FP inactive.
For CCOc1ccc2ccccc2c1C=C1C(=O)NC(=S)NC1=O the results were Cy5 interf NS3h inactive, HCV NS3h FP 44, HCV NS3h conf inactive, SSB-DNA FP CB inactive, Cy5 SSB interf inactive and Cy5 fluor confirm inactive.
O=C(O)CCN1C(=O)/C(=C/c2cn(-c3ccccc3)nc2-c2ccc(Br)cc2)SC1=S was read as Cy5 interf NS3h inactive, HCV NS3h FP 146, HCV NS3h conf inactive, SSB-DNA FP CB inactive, Cy5 SSB interf inactive and Cy5 fluor confirm inactive.
`CCCCNc1c2c(nc3ccccc13)CC(C)(C)CC2=O` gave Cy5 interf NS3h inactive and HCV NS3h FP inactive.
`Cc1ccc(-n2c(-c3ccccc3F)nc3c(cnn3-c3ccccc3)c2=O)cc1` gave Cy5 interf NS3h inactive, HCV NS3h FP 41, HCV NS3h conf inactive, SSB-DNA FP CB inactive, Cy5 SSB interf inactive and Cy5 fluor confirm 0.77.
CCCc1cc(=O)n2[nH]c(-c3ccc(C)cc3)c(C)c2n1 was read as Cy5 interf NS3h inactive and HCV NS3h FP inactive.
For O=C(O)c1cccc2c1NC(c1cccc3ccccc13)C1CC=CC21 (configuration not stated) the results were Cy5 interf NS3h inactive, HCV NS3h FP 50, HCV NS3h conf inactive, SSB-DNA FP CB inactive, Cy5 SSB interf inactive and Cy5 fluor confirm inactive.
`Cc1cccc(-c2nc3ccccc3[nH]2)c1` gave Cy5 interf NS3h inactive and HCV NS3h FP inactive.
Screening O=S(=O)(Nc1nc2ccccc2nc1N1CCCCC1)c1ccccc1 returned Cy5 interf NS3h inactive and HCV NS3h FP inactive.
For CCC(c1ccccc1)c1nnc(NC(=O)Nc2cccc(Cl)c2)s1 (configuration not stated) the results were Cy5 interf NS3h 1.2, HCV NS3h FP 47, HCV NS3h conf inactive, SSB-DNA FP CB inactive, Cy5 SSB interf inactive and Cy5 fluor confirm 0.74.
For Cc1cccc(N2C(=O)NC(=O)/C(=C\c3ccc(O)c(Cl)c3)C2=O)c1 the results were Cy5 interf NS3h inactive, HCV NS3h FP 65, HCV NS3h conf inactive, SSB-DNA FP CB inactive, Cy5 SSB interf inactive and Cy5 fluor confirm inactive.
For O=c1[nH]c(Nc2nc3ccccc3o2)nc(O)c1Cc1ccccc1 the results were Cy5 interf NS3h inactive and HCV NS3h FP inactive.
Screening CCOC(=O)c1ccccc1NS(=O)(=O)c1ccc(Cl)cc1 returned Cy5 interf NS3h inactive and HCV NS3h FP inactive.
